We go through 39 compounds from PubChem BioAssay (EPA / NIEHS).

Values joined by “and” are separate entries in the source; they are usually repeats but may differ in a detail not shown here. Equal entries are not always repeated. More than one record can exist for a structure, and the calls need not agree. Active and inactive are the calls of the source. How the source made its calls: active means hit-call score of the fitted dose curve at least 0.9, where 1 is the maximum; inactive means score below 0.9.

Read-out in this assay: Human Leukocyte Antigen - DR isotype (HLADR), HLA-DRA (gene 3122)
Kind of assay: BSK_BE3C_HLADR: BioMAP Diversity Plus: BE3C Assay for Human Leukocyte Antigen - DR isotype (HLADR) Biomarker Activity (AID 2283032). The note with it: primary human bronchial epithelial cells; actives raise or lower the signal. How it is done: BSK_BE3C is a cell-based, multiplexed-readout assay that uses bronchial epithelial cell, a human lung primary cell, with measurements taken at 24 hours after chemical dosing in a 96-well plate.BSK_BE3C_HLADR is an assay component measured in the BSK_BE3C assay. It measures HLA-DR antibody related to regulation of gene expression using ELISA technology.Data from the assay component BSK_BE3C_HLADR was analyzed into 1 assay endpoint. This assay endpoint, BSK_BE3C_HLADR, was analyzed with bidirectional fitting relative to DMSO as the negative control and baseline of activity. Using a type of binding reporter, gain or loss-of-signal activity can be used to understand changes in the signaling as they relate to the gene HLA-DRA. Furthermore, this assay endpoint can be referred to as a primary readout, because this assay has produced multiple assay endpoints where this one serves a signaling function. To generalize the intended target to other relatable targets, this assay endpoint is annotated to the cell adhesion molecules intended target family, where the subfamily is MHC Class II.
The levels of cell surface (or secreted, indicated by the prefix "s") biomarker endpoints were measured by ELISA. Overt cytotoxicity to cells in confluent adherent cultures (all systems other than the BT system) was assessed by measuring total protein levels using sulforhodamine B (SRB) staining in parallel cultures at the time of biomarker measurements, indicated as SRB endpoints. For proliferation assays for adherent cell types, individual cell types are cultured at sub-confluence and relative cell numbers quantified by SRB staining at time points optimized for each system (48 h: 3C and CASM3C systems; 72 h: BT and HDF3CGF systems; 96 h: SAg system). SRB was performed by staining cells with 0.1% SRB after fixation with 10% TCA and reading wells at 560 nm.Viability and proliferation of PBMC (T cells) was quantified by Alamar Blue reduction for the SAg and BT systems. For PBMC viability (referred to as PBMC Cytotoxicity within the assay endpoint names), cells were plated (75,000/well in a 96-well plate) and then chemical samples added for 1 h before addition of activators, SEB and TSST-1 (20 ng/mL final concentration each). Cells were incubated for 90 h. Then, Alamar Blue (20 uL/well) (Invitrogen, Cat DAL1100) was added for 6 h, and the plates were read with a fluorescence microplate reader at 546/580 nm (excitation/emission). For PBMC proliferation, cells were plated and activated as above but incubated for only 16 h prior to addition of Alamar Blue. Plates were read after 6 h.
For `C=CC(=O)OCC(C)OCC(C)OCC(C)OC(=O)C=C` (stereo not given), the half-maximal activity concentration (AC50) (usually the concentration giving half of the maximal activity seen) is 13.6 µM (active).

As to `Clc1cc(Cl)c(Cl)c(Cl)c1Cl`, the result was inactive.

As for `CC(CCC(=O)O)(c1ccc(O)cc1)c1ccc(O)cc1`, the result was inactive.

As for `CCCCCCCCCCCC(=O)N(C)CC(=O)O`, the outcome was inactive.

Turning to `C=CC(=O)OCCCCCCCC(C)C`, the outcome was inactive.

As for `O=C1CCCCCCCCCCCN1`, the result was inactive.

Turning to `Nc1nc(N)nc(-c2ccccc2)n1`, the outcome was inactive.

For `O=C(Oc1ccccc1)c1ccccc1C(=O)Oc1ccccc1`, the result was inactive.

`COC(OC)(C(=O)c1ccccc1)c1ccccc1`: the outcome was inactive.

On to `Cc1c(O)cccc1O`, for which the result was inactive.

Turning to `Oc1c(Cl)cc(Cl)c(Cl)c1Cl`, the AC50 was 6.25 µM (active).

As for `C[N+](C)(C)CCCNS(=O)(=O)C(F)(F)C(F)(F)C(F)(F)C(F)(F)C(F)(F)C(F)(F)C(F)(F)C(F)(F)F`, the AC50 was 54.8 µM (active) and the result was inactive.

Consider `c1ccc(Nc2cccc3ccccc23)cc1`, for which the AC50 was 28 µM (active) and 30.7 µM (active).

Consider `CC=C(C)C=CC=C(C)C`, for which the AC50 is 15.9 µM (active).

For `O=C(O)C(F)(F)C(F)(F)C(F)(F)C(F)(F)C(=O)O`, the result was inactive.

As to `C1CNCCN1`, the outcome was inactive.

As for `CC(c1cc(C(C)(C)C)cc(C(C)(C)C)c1O)c1cc(C(C)(C)C)cc(C(C)(C)C)c1O`, the outcome was inactive.

With `CCCCCC1=CCCC1=O`, the outcome was inactive.

As for `O=C1CCCCCCCCCCC1`, the outcome was inactive.

In the case of `CC(C)CCCCCOC(=O)CS`, the outcome was inactive.

For the compound `CCC1(C)C(=O)N(Cl)C(=O)N1Cl` (stereo not given), the outcome was inactive.

On to `CC(Cl)COP(=O)(OCC(C)Cl)OCC(C)Cl` (stereo not given), for which the result was inactive.

Turning to `CCCCC1C(=O)N(c2ccccc2)N(c2ccccc2)C1=O`, the outcome was inactive.

For the compound `CC(C)C(=O)OCCc1ccccc1`, the result was inactive.

As to `CC1=CC=C(C(C)C)CC1`, the outcome was inactive.

Regarding `Cc1ccc([N+](=O)[O-])cc1N`, the result was inactive.

Take `CCCCCCOC(=O)CCCCC(=O)OCCCCCC`: the result was inactive.

`C=CC(=O)OCCCCCCOC(=O)C=C`: the AC50 was 7.89 µM (active).

With `C=CC(=O)NC(C)(C)C`, the outcome was inactive.

Regarding `Oc1ccc(/C=C/c2cc(O)cc(O)c2)cc1`, the AC50 is 20 µM (active).

For the compound `C=C(C)C(=O)OCCCCCCCCCCCC`, the outcome was inactive.

For the compound `CCOC(=O)C1=NN(c2ccc(Cl)cc2Cl)C(C)(C(=O)OCC)C1` (stereo not given), the result was inactive.

Regarding `c1ccc2sc(SSN3CCOCC3)nc2c1`, the outcome was inactive.

Consider `CC/C=C\C/C=C\C/C=C\CCCCCCCC(=O)OC`, for which the AC50 is 13.4 µM (active).

As to `CCNc1nc(NC(C)(C)C)nc(OC)n1`, the result was inactive.

Turning to `CC1(C)CC(O)CC(C)(C)N1[O]`, the result was inactive.

Consider `c1ccc2c(c1)[nH]c1ccccc12`, for which the result was inactive.

Take `C=CC(=O)NCOCCCC`: the result was inactive.

For the compound `CCc1cccc(C)c1N(C(=O)CS(=O)(=O)O)C(C)COC` (stereo not given), the result was inactive.
